Our source for the inhibition values is ChEMBL document CHEMBL1961873, “Compounds: GSK PKIS; Assays: Nanosyn kinase panel” (2012).

In assay [1] the target is RAC-alpha serine/threonine-protein kinase (Homo sapiens) (UniProt P31749). To be noted: at 0.1 µM.
Assay [2] has the same target. To be noted: at 1 µM.
In assay [3] the target is RAC-beta serine/threonine-protein kinase (Homo sapiens) (UniProt P31751). Conditions: at 0.1 µM.
The target is the same in assay [4]. Conditions: at 1 µM.
For assay [5], the target named is RAC-gamma serine/threonine-protein kinase (Homo sapiens) (UniProt Q9Y243). To be noted: at 0.1 µM.
Assay [6] has the same target. Conditions: at 1 µM.
The target of assay [7] is G protein-coupled receptor kinase 6 (Homo sapiens) (UniProt P43250). Conditions: at 0.1 µM.
G protein-coupled receptor kinase 6 (Homo sapiens), sequence (P43250 whole entry, looked up): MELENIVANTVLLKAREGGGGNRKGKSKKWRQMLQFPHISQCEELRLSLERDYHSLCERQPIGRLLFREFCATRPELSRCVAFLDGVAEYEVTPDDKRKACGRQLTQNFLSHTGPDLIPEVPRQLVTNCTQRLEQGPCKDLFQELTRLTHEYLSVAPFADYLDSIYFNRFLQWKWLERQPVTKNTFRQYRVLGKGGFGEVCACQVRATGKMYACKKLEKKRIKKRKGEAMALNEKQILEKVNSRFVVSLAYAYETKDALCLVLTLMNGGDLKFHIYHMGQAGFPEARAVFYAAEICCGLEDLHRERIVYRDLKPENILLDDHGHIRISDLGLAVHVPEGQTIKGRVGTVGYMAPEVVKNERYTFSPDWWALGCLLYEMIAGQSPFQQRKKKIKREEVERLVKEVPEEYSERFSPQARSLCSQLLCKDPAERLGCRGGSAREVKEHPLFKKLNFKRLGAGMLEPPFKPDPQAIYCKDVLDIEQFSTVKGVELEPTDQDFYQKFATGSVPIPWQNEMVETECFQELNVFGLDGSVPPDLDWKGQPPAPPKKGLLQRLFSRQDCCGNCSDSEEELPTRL
Assay [8] shares this target. Conditions: at 1 µM.
Assay [9] deals with T1, Rhodopsin kinase GRK7 (Homo sapiens) (UniProt Q8WTQ7).
T1 sequence (whole entry): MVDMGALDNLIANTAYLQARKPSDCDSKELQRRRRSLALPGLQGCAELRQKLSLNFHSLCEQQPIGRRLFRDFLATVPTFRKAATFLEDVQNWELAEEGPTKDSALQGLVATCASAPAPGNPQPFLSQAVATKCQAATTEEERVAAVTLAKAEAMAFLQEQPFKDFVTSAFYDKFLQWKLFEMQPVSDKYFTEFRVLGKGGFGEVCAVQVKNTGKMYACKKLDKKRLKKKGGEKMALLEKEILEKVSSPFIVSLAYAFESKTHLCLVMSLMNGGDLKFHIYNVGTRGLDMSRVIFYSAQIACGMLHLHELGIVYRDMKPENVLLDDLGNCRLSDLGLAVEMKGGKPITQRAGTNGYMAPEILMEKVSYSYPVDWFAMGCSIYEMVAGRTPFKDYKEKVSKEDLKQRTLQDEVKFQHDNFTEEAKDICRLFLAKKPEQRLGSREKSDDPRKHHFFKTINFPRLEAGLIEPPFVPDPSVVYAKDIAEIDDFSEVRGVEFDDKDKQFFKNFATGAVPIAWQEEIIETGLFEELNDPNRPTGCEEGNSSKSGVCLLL
Conditions: at 0.1 µM.

The target of assay [10] is T1, Rhodopsin kinase GRK7 (Homo sapiens). Conditions: at 1 µM.
Assay [11] concerns the target Serine/threonine-protein kinase MRCK alpha (Homo sapiens) (UniProt Q5VT25). Conditions: at 0.1 µM.
Assay [12] has the same target. To be noted: at 1 µM.
The target of assay [13] is Serine/threonine-protein kinase MRCK beta (Homo sapiens) (UniProt Q9Y5S2). To be noted: at 0.1 µM.
Serine/threonine-protein kinase MRCK beta (Homo sapiens), sequence (Q9Y5S2 whole entry): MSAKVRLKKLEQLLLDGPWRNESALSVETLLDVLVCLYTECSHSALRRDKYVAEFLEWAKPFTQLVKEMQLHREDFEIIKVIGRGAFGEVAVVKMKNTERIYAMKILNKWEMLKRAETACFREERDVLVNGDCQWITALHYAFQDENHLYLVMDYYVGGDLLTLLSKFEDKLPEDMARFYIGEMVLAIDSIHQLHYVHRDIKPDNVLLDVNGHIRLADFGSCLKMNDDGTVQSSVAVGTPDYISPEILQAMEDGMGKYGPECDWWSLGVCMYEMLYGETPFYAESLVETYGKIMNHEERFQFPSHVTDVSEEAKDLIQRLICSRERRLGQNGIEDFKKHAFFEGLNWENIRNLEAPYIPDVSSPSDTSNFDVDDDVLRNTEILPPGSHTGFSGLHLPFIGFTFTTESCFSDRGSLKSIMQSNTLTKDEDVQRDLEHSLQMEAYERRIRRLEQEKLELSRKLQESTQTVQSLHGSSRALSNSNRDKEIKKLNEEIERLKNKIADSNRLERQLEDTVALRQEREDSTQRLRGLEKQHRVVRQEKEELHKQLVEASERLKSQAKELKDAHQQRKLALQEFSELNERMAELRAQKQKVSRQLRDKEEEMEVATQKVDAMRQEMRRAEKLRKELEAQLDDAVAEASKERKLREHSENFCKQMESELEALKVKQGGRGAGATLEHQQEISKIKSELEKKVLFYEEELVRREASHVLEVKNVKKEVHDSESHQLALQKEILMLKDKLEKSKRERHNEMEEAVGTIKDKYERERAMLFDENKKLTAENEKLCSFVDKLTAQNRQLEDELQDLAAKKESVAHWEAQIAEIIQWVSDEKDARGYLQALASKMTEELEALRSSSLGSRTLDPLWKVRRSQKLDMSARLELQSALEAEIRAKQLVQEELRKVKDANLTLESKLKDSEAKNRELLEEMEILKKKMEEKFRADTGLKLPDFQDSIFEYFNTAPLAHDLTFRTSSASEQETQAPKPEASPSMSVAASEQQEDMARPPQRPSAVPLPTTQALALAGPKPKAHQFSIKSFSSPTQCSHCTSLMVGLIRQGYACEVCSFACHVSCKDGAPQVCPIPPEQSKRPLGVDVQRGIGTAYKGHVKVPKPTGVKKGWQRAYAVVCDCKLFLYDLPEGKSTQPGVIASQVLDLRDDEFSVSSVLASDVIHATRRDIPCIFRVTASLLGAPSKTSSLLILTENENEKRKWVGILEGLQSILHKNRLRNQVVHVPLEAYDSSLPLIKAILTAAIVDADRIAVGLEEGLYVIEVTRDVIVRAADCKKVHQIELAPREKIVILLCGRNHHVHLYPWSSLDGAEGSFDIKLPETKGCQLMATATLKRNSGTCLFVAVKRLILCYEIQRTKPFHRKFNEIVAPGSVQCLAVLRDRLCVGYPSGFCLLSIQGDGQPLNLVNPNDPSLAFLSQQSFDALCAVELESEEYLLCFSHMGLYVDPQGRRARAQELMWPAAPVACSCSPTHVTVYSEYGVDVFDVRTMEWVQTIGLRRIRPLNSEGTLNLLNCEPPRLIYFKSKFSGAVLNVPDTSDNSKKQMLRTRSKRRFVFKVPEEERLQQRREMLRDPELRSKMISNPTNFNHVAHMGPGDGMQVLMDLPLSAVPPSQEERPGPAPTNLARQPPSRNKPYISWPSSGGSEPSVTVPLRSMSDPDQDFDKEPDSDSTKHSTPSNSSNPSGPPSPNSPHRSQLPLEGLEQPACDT
Assay [14] shares this target. Conditions: at 1 µM.
The target in assay [15] is Ribosomal protein S6 kinase alpha-5 (Homo sapiens) (UniProt O75582). Conditions: at 0.1 µM.
For assay [16] the target is unchanged. To be noted: at 1 µM.
The target in assay [17] is Ribosomal protein S6 kinase alpha-4 (Homo sapiens) (UniProt O75676). To be noted: at 0.1 µM.
Assay [18] has the same target. Conditions: at 1 µM.
Assay [19] addresses Ribosomal protein S6 kinase beta-1 (Homo sapiens) (UniProt P23443). Conditions: at 0.1 µM.
For assay [20] the target is unchanged. To be noted: at 1 µM.

Ribosomal protein S6 kinase beta-1 (Homo sapiens), sequence (P23443 whole entry, looked up): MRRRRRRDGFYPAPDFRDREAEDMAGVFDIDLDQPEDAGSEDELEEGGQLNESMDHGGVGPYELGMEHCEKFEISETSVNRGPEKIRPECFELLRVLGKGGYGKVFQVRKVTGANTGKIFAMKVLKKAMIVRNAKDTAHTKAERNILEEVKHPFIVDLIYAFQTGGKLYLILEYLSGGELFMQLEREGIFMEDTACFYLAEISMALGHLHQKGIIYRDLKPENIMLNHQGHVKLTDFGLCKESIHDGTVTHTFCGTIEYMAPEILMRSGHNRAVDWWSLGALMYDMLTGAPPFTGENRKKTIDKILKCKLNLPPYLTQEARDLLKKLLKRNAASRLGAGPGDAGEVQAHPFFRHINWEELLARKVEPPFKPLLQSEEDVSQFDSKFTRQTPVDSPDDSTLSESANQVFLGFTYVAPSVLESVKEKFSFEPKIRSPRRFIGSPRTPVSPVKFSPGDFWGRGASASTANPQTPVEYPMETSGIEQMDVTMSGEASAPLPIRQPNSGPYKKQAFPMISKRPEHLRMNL
Serine/threonine-protein kinase MRCK alpha (Homo sapiens), sequence (Q5VT25 whole entry): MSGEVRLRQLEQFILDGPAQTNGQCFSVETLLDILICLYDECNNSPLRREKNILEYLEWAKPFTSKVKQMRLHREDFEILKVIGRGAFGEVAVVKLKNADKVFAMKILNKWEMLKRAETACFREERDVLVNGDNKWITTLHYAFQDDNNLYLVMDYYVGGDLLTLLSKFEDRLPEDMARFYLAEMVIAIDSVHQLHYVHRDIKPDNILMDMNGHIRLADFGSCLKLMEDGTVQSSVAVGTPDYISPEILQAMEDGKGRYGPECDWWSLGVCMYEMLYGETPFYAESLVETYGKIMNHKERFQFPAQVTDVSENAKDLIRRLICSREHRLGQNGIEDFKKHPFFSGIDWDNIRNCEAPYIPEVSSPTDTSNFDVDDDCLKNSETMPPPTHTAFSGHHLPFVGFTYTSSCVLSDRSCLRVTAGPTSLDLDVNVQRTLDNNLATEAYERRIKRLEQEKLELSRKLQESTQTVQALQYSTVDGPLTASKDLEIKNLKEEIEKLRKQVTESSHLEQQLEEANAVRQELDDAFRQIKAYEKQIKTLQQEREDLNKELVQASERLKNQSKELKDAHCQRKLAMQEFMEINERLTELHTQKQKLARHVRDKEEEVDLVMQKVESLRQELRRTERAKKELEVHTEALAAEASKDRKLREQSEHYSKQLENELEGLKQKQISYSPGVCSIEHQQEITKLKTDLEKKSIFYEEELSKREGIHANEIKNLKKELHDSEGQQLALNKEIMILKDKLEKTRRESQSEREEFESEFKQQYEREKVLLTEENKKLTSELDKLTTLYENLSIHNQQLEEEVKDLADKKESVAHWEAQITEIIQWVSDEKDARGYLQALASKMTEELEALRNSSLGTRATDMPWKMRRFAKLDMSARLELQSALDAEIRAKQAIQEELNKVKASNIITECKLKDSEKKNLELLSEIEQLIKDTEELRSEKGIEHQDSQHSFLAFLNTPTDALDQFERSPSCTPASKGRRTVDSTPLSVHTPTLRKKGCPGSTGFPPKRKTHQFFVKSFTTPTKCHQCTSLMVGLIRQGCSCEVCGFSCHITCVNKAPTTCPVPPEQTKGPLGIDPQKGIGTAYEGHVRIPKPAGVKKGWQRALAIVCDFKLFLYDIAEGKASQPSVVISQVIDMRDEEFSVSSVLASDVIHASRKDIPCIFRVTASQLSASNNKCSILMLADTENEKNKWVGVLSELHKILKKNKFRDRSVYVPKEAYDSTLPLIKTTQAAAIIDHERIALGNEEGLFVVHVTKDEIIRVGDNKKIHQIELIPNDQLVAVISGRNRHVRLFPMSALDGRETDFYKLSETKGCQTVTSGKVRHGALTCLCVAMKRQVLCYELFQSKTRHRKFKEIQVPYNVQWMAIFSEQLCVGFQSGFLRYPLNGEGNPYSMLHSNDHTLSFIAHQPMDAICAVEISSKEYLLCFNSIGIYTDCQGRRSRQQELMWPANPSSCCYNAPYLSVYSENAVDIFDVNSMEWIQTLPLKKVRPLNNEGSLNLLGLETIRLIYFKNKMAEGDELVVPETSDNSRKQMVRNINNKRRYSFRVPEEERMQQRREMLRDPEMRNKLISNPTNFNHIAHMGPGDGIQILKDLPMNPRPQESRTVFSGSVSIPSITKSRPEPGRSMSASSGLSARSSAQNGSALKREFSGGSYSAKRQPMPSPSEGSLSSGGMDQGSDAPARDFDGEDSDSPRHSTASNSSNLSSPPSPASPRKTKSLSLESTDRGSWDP
RAC-beta serine/threonine-protein kinase (Homo sapiens), sequence (P31751 whole entry): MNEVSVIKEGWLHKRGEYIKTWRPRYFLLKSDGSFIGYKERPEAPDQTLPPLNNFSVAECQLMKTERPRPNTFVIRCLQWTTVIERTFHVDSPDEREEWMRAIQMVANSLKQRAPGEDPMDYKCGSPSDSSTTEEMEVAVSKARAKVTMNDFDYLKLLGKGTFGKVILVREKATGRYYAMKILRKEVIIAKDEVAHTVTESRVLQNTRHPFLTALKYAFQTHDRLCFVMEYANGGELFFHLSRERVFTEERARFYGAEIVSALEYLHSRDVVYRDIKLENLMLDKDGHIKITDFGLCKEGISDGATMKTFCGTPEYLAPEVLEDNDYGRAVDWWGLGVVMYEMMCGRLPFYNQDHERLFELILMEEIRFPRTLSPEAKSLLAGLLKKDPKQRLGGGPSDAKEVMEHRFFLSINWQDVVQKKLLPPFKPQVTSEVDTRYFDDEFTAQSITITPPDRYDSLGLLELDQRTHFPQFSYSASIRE

Broadly, the inhibition is the drop in the measured response relative to a control, in per cent. Take `O=C(Nc1ccc(Oc2ccc3[nH]c(NC(=O)c4ccco4)nc3c2)cc1)Nc1cc(C(F)(F)F)ccc1F`: the inhibition in assay [1] was -3.62%; in assay [2], -0.4%; in assay [3] it was -3.05%; in assay [4] it was -2.64%; in assay [5], -3.47%; in [6], -4.94%. Besides, the inhibition in assay [7] is 0.72%; in assay [8] it was -4.1%; in assay [9], -0.48%; in assay [10], -4.51%; in assay [11], -0.11%; in [12] it was -0.59%. Also, the inhibition is 1.48% in [13]; 2.67% in [14]; -0.96% in assay [15]; 1.79% in assay [16]; 1.72% in assay [17]; 5.67% in assay [18]. Besides, the inhibition in [19] came to 14.2%; in [20] it was 58.4%.

Consider `Cc1ccc(O)cc1Nc1ccnc2ccc(S(C)(=O)=O)cc12`, for which the inhibition in assay [1] is 0.79%; in assay [2] it was 0.22%; in [3], 2.36%; in assay [4] it was 1.9%; in [5] it was 1.87%; in assay [6], 4.72%. Further, the inhibition in assay [7] is 6.06%; in [8] it was 7.8%; in assay [9], 3.42%; in [10], 9.64%; in assay [11] it was -0.59%; in [12] it was 3.17%. Besides, the inhibition in assay [13] was -0.33%; in assay [14] it was 1.42%; in [15] it was 11.4%; in [16], 9.44%; in [17], 2.55%; in assay [18] it was 3.94%. Besides, the values for the inhibition in assay [19] and in [20] were 3.76% and 2.87%, respectively.

`Cc1ccc2c(-c3ccnc(Nc4ccc5c(c4)OCCO5)n3)c(-c3ccc(C(F)(F)F)cc3)nn2n1`: the inhibition is 1.37% in assay [1]; 1.23% in assay [2]; 1.5% in assay [3]; 1.65% in [4]; 1.43% in [5]; -4.48% in assay [6]. In addition, the inhibition was 0.55% in assay [7]; 2.19% in assay [8]; 5.75% in [9]; 2.78% in assay [10]; -5.75% in [11]; -1.13% in assay [12]. Besides, the inhibition was 0.19% in assay [13]; 0.96% in assay [14]; -0.15% in [15]; -1.56% in assay [16]; 0.87% in [17]; 2.08% in assay [18]. For the same molecule, the inhibition in assay [19] is 0.35%; in assay [20], 0.24%.

`c1ccc(Nc2ncc(-c3ccccc3)o2)cc1`: the inhibition turned out to be 1.4% in assay [1]; 0.83% in [2]; 0.54% in [3]; 2.99% in assay [4]; 1.75% in assay [5]; 3.46% in assay [6]. Also, the inhibition in assay [7] was found to be 4.61%; in [8], 4.8%; in assay [9] it was 9.62%; in assay [10], 4.71%; in assay [11], 1.05%; in assay [12], 2.6%. The inhibition in assay [13] is -0.11%; in assay [14] it was 0.28%; in [15], 3.68%; in assay [16] it was 3.58%; in [17] it was 2.52%; in assay [18] it was 3.34%. Further, the inhibition in assay [19] was 3.16%; in assay [20], 5%.

`CCOc1nccc2c1nc(-c1nonc1N)n2CC`: the inhibition was found to be 0.82% in [1]; 1.86% in assay [2]; 1.97% in assay [3]; 1.44% in assay [4]; 0.46% in [5]; 1.25% in assay [6]. Also, the inhibition worked out at 4.85% in [7]; 18.1% in assay [8]; 3.99% in [9]; 8.26% in assay [10]; 2.25% in assay [11]; 5.56% in assay [12]. The inhibition in assay [13] came out at 1.28%; in assay [14] it was 2.92%; in assay [15], 13.2%; in assay [16], 45.4%; in [17], 6.75%; in assay [18] it was 27.6%. The inhibition in [19] came out at 13.4%; in [20] it was 56.5%.

For `CN(C)c1cc2c(Nc3ccc4c(cnn4Cc4ccccc4)c3)ncnc2cn1`, the inhibition in [1] is 0.51%; in assay [2], 0.62%; in assay [3] it was 2.07%; in assay [4], 1.16%; in assay [5], 0.46%; in [6], 1.23%. In addition, the inhibition in [7] was 3.25%; in [8], 3.36%; in [9], 2.54%; in [10], 3.15%; in assay [11] it was -0.16%; in assay [12] it was 0.83%. Moreover, the inhibition in assay [13] was 1.04%; in assay [14], 1.67%; in assay [15], 3.83%; in assay [16], 6.2%; in assay [17], 2.42%; in assay [18] it was 6.24%. The inhibition in [19] worked out at 2.01%; in assay [20], 3.88%.

Regarding `NS(=O)(=O)c1ccc(N/N=C2\C(=O)Nc3ccc(Cl)cc32)cc1`, the inhibition turned out to be 1.17% in assay [1]; 1.19% in assay [2]; 3.01% in assay [3]; 2.43% in [4]; 1.79% in assay [5]; 1.82% in [6]. Further, the inhibition in [7] was 4.41%; in assay [8], 8.19%; in assay [9] it was 2.49%; in assay [10] it was 2.98%; in assay [11] it was -0.18%; in [12], 2.52%. Further, the inhibition is 0.03% in assay [13]; 0.67% in assay [14]; -2.92% in assay [15]; -0.64% in [16]; 2.66% in assay [17]; 5.77% in assay [18]. Further, the inhibition was 1.75% in assay [19] and 2.32% in assay [20].
